40 molecules from PubChem BioAssay (EPA / NIEHS) can be followed below.

Calls of active or inactive are those of the source. Rule for the calls: active = hit-call score of the fitted dose curve at least 0.9, where 1 is the maximum; inactive = score below 0.9.

Chain of Hepatocyte nuclear factor 6 (Homo sapiens) (Q9UBC0 whole entry, looked up): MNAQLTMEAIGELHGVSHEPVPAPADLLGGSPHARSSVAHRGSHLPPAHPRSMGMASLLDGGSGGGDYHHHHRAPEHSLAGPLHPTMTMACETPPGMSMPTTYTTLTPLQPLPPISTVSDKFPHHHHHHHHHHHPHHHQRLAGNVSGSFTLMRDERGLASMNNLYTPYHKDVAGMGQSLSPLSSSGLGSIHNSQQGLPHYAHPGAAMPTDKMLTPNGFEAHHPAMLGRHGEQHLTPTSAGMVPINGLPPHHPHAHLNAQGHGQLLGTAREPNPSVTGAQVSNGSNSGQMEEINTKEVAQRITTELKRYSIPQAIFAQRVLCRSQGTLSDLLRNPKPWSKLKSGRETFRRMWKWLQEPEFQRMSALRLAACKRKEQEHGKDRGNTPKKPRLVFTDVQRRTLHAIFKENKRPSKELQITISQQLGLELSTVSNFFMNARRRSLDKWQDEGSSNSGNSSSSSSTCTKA

The assay has as its target Hepatocyte nuclear factor 6 (Homo sapiens) (UniProt Q9UBC0). As to the kind of experiment: ATG_HNF6_CIS: Attagene CIS-FACTORIAL HepG2 Assay for human Hepatocyte Nuclear Factor 6 (HNF6) (AID 2282952). The note with it: HepG2 Attagene cis-factorial HNF6 reporter transcription; actives raise or lower the signal. The method, then:
ATG_CIS is a cell-based, multiplexed-readout assay that uses HepG2, a human liver cell line, with measurements taken at 24 hours after chemical dosing in a 24-well plate.ATG_HNF6_CIS is one of 52 assay component(s) measured or calculated from the ATG_CIS assay. It is designed to make measurements of mRNA induction, a form of inducible reporter, as detected with fluorescence intensity signals by Reverse transcription polymerase chain reaction (RT-PCR) and Capillary electrophoresis technology.Data from the assay component ATG_HNF6_CIS was analyzed into 1 assay endpoint. This assay endpoint, ATG_HNF6_CIS, was analyzed with bidirectional fitting relative to DMSO as the negative control and baseline of activity. Using a type of inducible reporter, measures of mRNA for gain or loss-of-signal activity can be used to understand the reporter gene at the transcription factor-level as they relate to the gene ONECUT1. Furthermore, this assay endpoint can be referred to as a primary readout, because this assay has produced multiple assay endpoints where this one serves a reporter gene function. To generalize the intended target to other relatable targets, this assay endpoint is annotated to the dna binding intended target family, where the subfamily is homeobox protein.
Human liver HepG2 cells are transiently transfected with multiple reporter transcription units (MRTUs) in 6-well plates using FuGene 6 reagent (Roche; 3 ml FuGene/1 mg DNA). The MRTU constructs are regulated by a cis-regulating element (promoter). […] A major difference between the CIS and TRANS system is that in CIS activities of endogenous TFs are measured, whereas the TRANS assay evaluates changes in activities of exogenous, chimeric NR-Gal4 proteins. […] At the end of 24 hour incubation, total RNA was isolated using TriZol reagent (Invitrogen). The isolated RNA is then reverse-transcribed using oligo(dT) primer and Mo-MLV reverse transcriptase (Invitrogen) with DNAse I (Ambion) treatment for 30 min. The one-tenth of the produced cDNA was amplified by PCR using Taq DNA polymerase (Invitrogen) and two reporter sequence-specific primers. The PCR products were fluorescently labeled by primer extension with 6-arboxyfluorescein (6-FAM) 5'-labeled reporter sequence-specific primer (2 min at 95 C, 20 s at 68 C and 10 min at 72 C) and these products were digested with 5U of HpaI (New England Biolabs) for 2h at 37 C. The fragments were purified using Qiaquick PCR columns (Qiagen), analyzed on an ABI 3130xL genetic analyzer (Applied Biosystems) with peak positions identified by using a set of X-rhodamine (ROX)-labeled MapMarker1000 molecular weight standards (BioVentures). The raw capillary electrophoresis data was processed using Attagraph software (Attagene).
For `CCCCC/C=C\CCC=O`, the result was inactive. The same measure for `CCCOCCOCCOCCO`: “inactive”. As for `Cc1cnc(NC(=O)C2=C(O)c3ccccc3S(=O)(=O)N2C)s1`, the entry is “inactive”. The same measure for `N=c1ccn2c(n1)O[C@H]1[C@H](O)[C@@H](CO)O[C@H]12`: “inactive”; for `CC=CC(F)(F)C(F)(F)C(F)(F)F`: “inactive”; for `O=C(Oc1ccccc1)c1ccc2ccccc2c1O`: “inactive”. With `COc1c2ccoc2cc2oc(=O)ccc12`, the result was inactive. In the case of `C1CN(SSN2CCOCC2)CCO1`, the molecule was called inactive. As for `CC(C)(C)C(=O)CCc1ccc(Cl)cc1`, the entry is “inactive”; as for `N#CCc1ccc(Cl)cc1Cl`, “inactive”; as for `COc1cc(C)ccc1C(C)C`, “inactive”. Take `Cn1c(=O)[nH]c2ncn(C)c2c1=O`: the result was inactive.

With `CCc1c(C(=O)O)c(=O)cnn1-c1ccc(Cl)cc1`, the molecule was classed as inactive. As for `CCc1ccc2c(c1)C(=O)c1ccccc1C2=O`, the entry is “inactive”.

For the molecule `Cc1ccc2c(c1)C(=O)c1ccccc1C2=O`, the result was inactive. For the molecule `CC(C)c1ccc2c(c1)CC[C@H]1[C@](C)(CN)CCC[C@]21C`, the molecule was classed as inactive. As for `CCN(Cc1cccc(S(=O)(=O)O)c1)c1ccc(C(=C2C=CC(=[N+](CC)Cc3cccc(S(=O)(=O)[O-])c3)C=C2)c2ccccc2)cc1`, the entry is “inactive”. As for `OCCCS`, the entry is “inactive”; as for `Cc1cc(C)c(C)cc1C`, “inactive”.

For the molecule `CC(=O)Oc1ccc(C)cc1`, the molecule was classed as inactive. As for `CN(C)c1ccc(C(=N)c2ccc(N(C)C)cc2)cc1`, the entry is “inactive”; as for `COC(=O)C1=C(C)NC(C)=C(C(=O)OCC(C)C)C1c1ccccc1[N+](=O)[O-]` (stereo not given), “inactive”; as for `COC=O`, “inactive”. As for `c1ccc(CCCc2ccncc2)cc1`, the entry is “inactive”. As for `CCCCCCCCCCOC(C)=O`, the entry is “inactive”. With `O=C1CCCCCCCCCCCCCCCO1`, the call was inactive. With `CC(C)(C)c1ccc(-c2ccc(C(C)(C)C)cc2)cc1`, the outcome was inactive. The same measure for `OC1OCCOC1O` (stereo not given): “inactive”.

On to `COC(=O)/C=C/C(C)=C\C=C\C(C)=C\C=C\C=C(C)\C=C\C=C(C)\C=C\C(=O)O`, for which the result was inactive.

Regarding `CCCC(=O)OCc1ccccc1`, the molecule was classed as inactive. Turning to `CC1=NN(c2cc(S(=O)(=O)O)ccc2Cl)C(=O)C1N=Nc1ccccc1` (stereo not given), the call was inactive. As for `NC(CO)(CO)CO`, the entry is “inactive”; as for `C=CCOCC(O)CCl` (stereo not given), “inactive”. The same measure for `CCCCC/C=C\C/C=C\CCCCCCCC(=O)OC`: “inactive”; for `CC=CC(=O)N(CC)c1ccccc1C`: “inactive”. As for `O=c1cc(-c2ccccc2)oc2ccccc12`, the entry is “inactive”. As to `Cc1cc(=O)n(-c2ccccc2)n1C`, the molecule was classed as inactive. As for `C=CC(=O)OCCOC1C2CCC1C1CC=CC12` (stereo not given), the entry is “inactive”; as for `Nc1ccc2cc3ccccc3cc2c1`, “inactive”; as for `CCC(C)OC(=O)c1ccc(O)cc1` (stereo not given), “inactive”.
